Test results published in the supplement of paper PMC10981050.
Where “and” joins values, the source holds several entries; their conditions need not be identical. Equal entries are not always repeated. Structures can show the parent of a compound that is named as a salt.

Tests used:
Assay in all cases: cell viability relative to vehicle control; higher = less cytotoxic
Details in all cases: 10 µM
[1] = tested on: K562
Summary of the method: (§1)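 CRISPR-edited SRSF2 P95 mutant and isogenic wild-type clones of four leukaemia lines were screened against Selleck bioactive, kinase and epigenetic probe libraries, with identity-inconsistent compounds removed. Compounds were acoustically dispensed into 384-well plates at a single 10 µM dose, with 2000 cells in 50 µL medium per well. After 48 h, supernatant was removed and CellTiter-Glo luminescence was read. Viability was expressed as percent of the on-plate DMSO vehicle control, analysed in Genedata Screener.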

[2] = tested on: MARIMO
Summary of the method: as §1

[3] = tested on: MOLM14
Summary of the method: as §1

[4] = tested on: OCI-AML2
Summary of the method: as §1

Compound	cell viability ([1]; SRSF2 genotype: SRSF2 P95H/wt)	cell viability ([1]; SRSF2 genotype: SRSF2 wt/wt)	cell viability ([2]; SRSF2 genotype: SRSF2 P95H/wt)	cell viability ([2]; SRSF2 genotype: SRSF2 wt/wt)	cell viability ([3]; SRSF2 genotype: SRSF2 P95H/wt)	cell viability ([3]; SRSF2 genotype: SRSF2 wt/wt)	cell viability ([4]; SRSF2 genotype: P95H/wt)	cell viability ([4]; SRSF2 genotype: wt/wt)
CC(C)=C1CC[C@@H](C)CC1=O [Pulegone]	95.9% and 92.3%	93%	101%	95.6%	98.1%	96.3%	96%	98.7%
COC(=O)N[C@H](C(=O)N1CCC[C@H]1c1ncc(-c2ccc(-c3ccc(-c4cnc([C@@H]5CCCN5C(=O)[C@@H](NC(=O)OC)C(C)C)[nH]4)cc3)cc2)[nH]1)C(C)C	93.2% and 92%	89.7%	72.4%	83.9%	78.2%	88.5%	84.6%	84.3%
COc1cc2c(cc1O)[C@@H](Cc1ccc(O)c(Oc3ccc(C[C@@H]4c5cc(OC)c(OC)cc5CCN4C)cc3)c1)N(C)CC2 [Daurisoline]	30.5% and 37.4%	15.9%	3.28%	9.42%	1.06%	0.83%	1.65%	1.01%
CC(=O)O[C@@]12CO[C@@H]1C[C@H](O)[C@@]1(C)C(=O)[C@H](O)C3=C(C)[C@@H](OC(=O)[C@H](O)[C@@H](NC(=O)OC(C)(C)C)c4ccccc4)C[C@@](O)([C@@H](OC(=O)c4ccccc4)[C@H]21)C3(C)C [Docetaxel Trihydrate]	24.8% and 32.4%	32.7%	8.87%	5.68%	8.57%	4.2%	6.94%	13.5%
Cc1cc(Cl)ccc1OCCCC(=O)NO [Droxinostat]	83.6% and 88.4%	85.2%	76.4%	89.8%	84.8%	87.1%	79.3%	80.7%
Clc1ccc(CSC(Cn2ccnc2)c2ccc(Cl)cc2Cl)cc1 (stereo not drawn) [Sulconazole Nitrate]	57.2% and 61.2%	62.7%	46.5%	43.2%	45.7%	44.8%	40%	45.1%
CCS(=O)(=O)N1CC(CC#N)(n2cc(-c3ncnc4[nH]ccc34)cn2)C1	110% and 106%	108%	111%	115%	106%	109%	84.7%	92.9%
CC(=O)[O-].[K+] [Potassium acetate]	100% and 97.3%	103%	106%	97.5%	96.7%	99.6%	111%	93.4%
CC(C)N(CC[C@H](c1ccccc1)c1cc(CO)ccc1O)C(C)C	89.7% and 94%	98.4%	88.3%	90.7%	93.3%	97.9%	93.5%	90.9%
OC[C@H]1O[C@@H](Oc2ccc(O)cc2)[C@H](O)[C@@H](O)[C@@H]1O [Arbutin (Uva, p-Arbutin)]	104% and 97.2%	95.1%	96.6%	104%	103%	101%	100%	107%
CN(C)C(=O)CCSC(SCCC(=O)O)c1cccc(/C=C/c2ccc3ccc(Cl)cc3n2)c1 (stereo not drawn)	102% and 103%	98.5%	110%	111%	108%	107%	101%	103%
CCn1c(C(=O)N(C2CC2)C2CC2)cc2c3c(ncn3C)c(Nc3cc(C)n(C)n3)nc21	103%	108%	108%	102%	41.6%	38.5%	43%	57.1%
C=CC[N+]1([C@H]2C[C@H]3[C@@H]4CC[C@H]5C[C@H](O)[C@@H](N6CCOCC6)C[C@]5(C)[C@H]4CC[C@]3(C)[C@H]2OC(C)=O)CCCC1 [Rocuronium bromide]	98.3% and 90.4%	91.2%	90.3%	95.3%	103%	96.7%	88.1%	99.3%
CC(C)[C@H](N)C(=O)OCCOCn1cnc2c(=O)nc(N)[nH]c21 [Valaciclovir HCl]	100% and 99%	102%	101%	111%	101%	101%	98.7%	112%
NC(=O)c1ccc(-c2nc(-c3ccccn3)c(-c3ccc4c(c3)OCO4)[nH]2)cc1	103% and 105%	97.9%	100%	106%	102%	97.9%	109%	98.3%
Cn1cnc2c(F)c(Nc3ccc(Br)cc3F)c(C(=O)NOCCO)cc21	84.2% and 92.4%	79.5%	41%	38.6%	45.8%	28.9%	39.5%	42.5%
CCC(C)C1OC2(CCC1C)CC1CC(CC=C(C)C(OC3CC(OC)C(OC4CC(OC)C(O)C(C)O4)C(C)O3)C(C)C=CC=C3COC4C(O)C(C)=CC(C(=O)O1)C34O)O2 (stereo not drawn) [Ivermectin]	24.6% and 35%	26.9%	25.9%	22.9%	21.3%	18.4%	4.65%	7.41%
OCCOCCN1CCN(C(c2ccccc2)c2ccc(Cl)cc2)CC1 (stereo not drawn) [Hydroxyzine 2HCl]	90.8% and 99.8%	96.4%	85.2%	88.6%	86.6%	95%	95.4%	86.1%
Fc1ccc([C@@H]2CCNC[C@H]2COc2ccc3c(c2)OCO3)cc1 [Paroxetine HCl]	63.6% and 68.3%	67.6%	44%	44.1%	47.7%	56.5%	43%	52.4%
O=C1CCN(c2ccccc2)N1 [Phenidone]	106% and 107%	103%	102%	105%	100%	105%	99.5%	111%
C[n+]1cc2c3c(ccc2c2ccc4cc5c(cc4c21)OCO5)OCO3 [Sanguinarine chloride]	0.68% and 0.46%	0.74%	0.3%	0.38%	0.25%	0.34%	0.31%	0.29%

Compound	cell viability ([1]; SRSF2 genotype: SRSF2 P95H/wt)	cell viability ([1]; SRSF2 genotype: SRSF2 wt/wt)	cell viability ([2]; SRSF2 genotype: SRSF2 P95H/wt)	cell viability ([2]; SRSF2 genotype: SRSF2 wt/wt)	cell viability ([3]; SRSF2 genotype: SRSF2 P95H/wt)	cell viability ([3]; SRSF2 genotype: SRSF2 wt/wt)	cell viability ([4]; SRSF2 genotype: P95H/wt)	cell viability ([4]; SRSF2 genotype: wt/wt)
Cc1nc(Nc2ncc(C(=O)Nc3c(C)cccc3Cl)s2)cc(N2CCN(CCO)CC2)n1 [Dasatinib Monohydrate]	23.6% and 40.6%	28.3%	67.5%	70.5%	38.8%	39%	33.3%	43.3%
CN1CCN(c2nc(C3=C(c4c[nH]c5ccccc45)C(=O)NC3=O)c3ccccc3n2)CC1 [Sotrastaurin (AEB071)]	88.8% and 91.3%	81.6%	72.4%	80.5%	30.8%	21.6%	32.8%	50.3%
O=C(Nc1cccnc1)N1CCC(Cc2cccc(Oc3ccc(C(F)(F)F)cn3)c2)CC1	42% and 43.6%	44.4%	43.6%	35.1%	51.2%	28.9%	38.3%	27.1%
S=C(NCc1ccc2c(c1)OCO2)N1CCN(c2ncnc3c2oc2ccccc23)CC1 [Amuvatinib (MP-470)]	62.3% and 74.9%	64.2%	50.3%	41.5%	68.2%	76.4%	28%	42.5%
CC1CNc2c(cccc2S(=O)(=O)N[C@@H](CCCNC(=N)N)C(=O)N2CC[C@@H](C)C[C@@H]2C(=O)O)C1 (stereo partly drawn) [Argatroban]	107% and 105%	94%	100%	108%	103%	101%	91.7%	107%
CCc1cc(/C(C)=N/OCc2ccc(C3CCCCC3)c(C(F)(F)F)c2)ccc1CN1CC(C(=O)O)C1 [BAF312 (Siponimod)]	86.8% and 89.2%	87%	79.3%	67.2%	66.5%	66.3%	48.1%	49.8%
C=C(C)C1CCC2(C)CCC(=O)C(C)=C2C1 (stereo not drawn)	111% and 105%	112%	106%	100%	112%	110%	102%	101%
CC(C(=O)O)c1ccc2c(c1)CC(=O)c1ccccc1S2 (stereo not drawn) [Zaltoprofen]	102% and 98.4%	97.7%	96.8%	103%	99.1%	98.8%	94.4%	104%
CN(C)c1ccc(C(=C2C=CC(=[N+](C)C)C=C2)c2ccc(N(C)C)cc2)cc1 [Crystal violet]	0.3% and 0.45%	1.14%	0.76%	1.04%	0.09%	0.09%	0.06%	0.11%
COc1ccc(C(=O)Nc2sc3c(c2C(N)=O)CCCC3)cc1OC	95.4% and 96.5%	91.5%	93.8%	91.9%	79.8%	93%	85.2%	81.4%
c1cn2cc(-c3ccc4cn[nH]c4c3)nc(Nc3ccc(N4CCOCC4)cc3)c2n1 [Entospletinib (GS-9973)]	89.8% and 84.7%	95.7%	89.5%	89.9%	79%	95.6%	92.5%	85.6%
COc1cc2ncc(-c3ccccc3)nc2cc1OC [Tyrphostin AG 1296 (AG 1296)]	90.3% and 94.9%	93%	81.5%	82.2%	48.2%	56%	69.5%	65.6%
C[C@@]1(F)[C@H](O)[C@@H](CO)O[C@H]1n1ccc(=O)[nH]c1=O [2'-deoxy-2'-fluoro-2'-C-methyluridine]	93.6% and 89.6%	89.8%	87.2%	101%	87.2%	91.3%	86.6%	104%
CN(C)N(C)C(=O)[C@@]1(Cc2ccccc2)CCCN(C(=O)[C@@H](Cc2c[nH]c3ccccc23)NC(=O)C(C)(C)N)C1 [Anamorelin]	82.4% and 78.3%	80.7%	70.5%	74.3%	76.5%	78.8%	69.2%	68.2%
CC[C@@H](N)CNc1ccnc(-c2cc(-c3cnn(C)c3)ccc2O)n1	5.05% and 8.35%	7.08%	2.69%	1.1%	0.8%	0.44%	1.45%	10.8%
CCOc1ccccc1OC(c1ccccc1)C1CNCCO1 (stereo not drawn) [Reboxetine mesylate]	94.5% and 93.4%	90.7%	81.9%	91.7%	92.2%	95.8%	70.1%	97.4%
O=c1cc(-c2ccccc2)oc2c1ccc1ccccc12 [alpha-Naphthoflavone]	94.2% and 87.3%	95.9%	90.5%	96.5%	117%	109%	86.5%	99.7%
Cc1cc(C)c2c(c1)[C@@H](N(Cc1cc(C(F)(F)F)cc(C(F)(F)F)c1)c1nnn(C)n1)CCCN2C[C@H]1CC[C@H](C(=O)O)CC1	89% and 90.3%	90.1%	104%	114%	95.4%	98.7%	101%	116%
Clc1ccc(C2(c3ccc(-c4cn[nH]c4)cc3)CCNCC2)cc1	44.6% and 48.5%	34.5%	40.3%	45%	24.2%	12.5%	21.6%	27.4%
Cc1ccc(NS(=O)(=O)c2ccc3c(c2)C2C=CCC2C(c2ccc(C(=O)O)cc2)N3)cc1C (stereo not drawn)	108% and 98.9%	110%	102%	101%	106%	104%	103%	117%
